Holding throughout (design): scale not given: direction of the effect not stated beside the values
Assay [1] concerns the target Protein translocase subunit SecA (Escherichia coli (strain K12)) (UniProt P10408). Put plainly: Assay to Identify E. coli SecA ATPase Inhibitors. As to conditions: 30 µM. It counts as functional.
Assay [2] has as its target T1, Ubiquitin-activating enzyme e1, putative (Leishmania donovani (strain BPK282A1)) (UniProt E9BSI1).
T1 sequence (whole entry): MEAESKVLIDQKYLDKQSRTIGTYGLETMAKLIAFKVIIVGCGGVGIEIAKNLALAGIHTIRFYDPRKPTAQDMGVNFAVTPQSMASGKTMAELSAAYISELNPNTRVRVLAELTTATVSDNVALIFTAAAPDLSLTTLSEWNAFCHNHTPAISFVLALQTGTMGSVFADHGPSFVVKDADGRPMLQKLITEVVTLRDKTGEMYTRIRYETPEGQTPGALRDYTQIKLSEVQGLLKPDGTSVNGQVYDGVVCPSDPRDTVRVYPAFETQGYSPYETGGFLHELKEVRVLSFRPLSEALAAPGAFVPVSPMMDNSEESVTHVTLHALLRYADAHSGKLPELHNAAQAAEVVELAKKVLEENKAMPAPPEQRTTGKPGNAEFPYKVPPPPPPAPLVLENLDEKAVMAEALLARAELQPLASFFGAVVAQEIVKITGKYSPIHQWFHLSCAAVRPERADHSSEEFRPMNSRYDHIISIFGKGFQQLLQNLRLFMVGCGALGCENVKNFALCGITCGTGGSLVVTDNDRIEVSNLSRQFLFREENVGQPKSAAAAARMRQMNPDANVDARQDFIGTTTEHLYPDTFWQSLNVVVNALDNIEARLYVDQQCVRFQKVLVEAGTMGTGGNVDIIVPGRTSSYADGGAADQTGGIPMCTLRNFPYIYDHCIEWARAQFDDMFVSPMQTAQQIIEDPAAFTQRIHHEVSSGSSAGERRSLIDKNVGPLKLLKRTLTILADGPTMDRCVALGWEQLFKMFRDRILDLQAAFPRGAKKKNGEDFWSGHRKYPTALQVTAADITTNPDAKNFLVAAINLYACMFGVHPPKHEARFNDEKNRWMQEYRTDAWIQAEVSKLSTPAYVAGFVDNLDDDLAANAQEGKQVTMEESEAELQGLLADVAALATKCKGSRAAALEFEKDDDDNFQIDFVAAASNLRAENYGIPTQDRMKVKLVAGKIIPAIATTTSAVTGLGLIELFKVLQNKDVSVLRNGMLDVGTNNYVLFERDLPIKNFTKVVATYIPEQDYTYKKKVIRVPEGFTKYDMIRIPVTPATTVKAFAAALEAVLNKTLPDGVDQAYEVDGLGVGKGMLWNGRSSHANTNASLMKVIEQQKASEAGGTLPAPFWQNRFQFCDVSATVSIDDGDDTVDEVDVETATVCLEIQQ
Description: Leishmania donovani Ubiquitin Activating Enzyme (LdE1). The class given is functional. Particulars: 30 µM.

For assay [3], the target named is AMP-activated protein kinase, AMPK (Homo sapiens) (UniProt P54646+O43741+P54619+Q9UGJ0+Q9Y478+Q13131+Q9UGI9). Description: AMP-dependent Kinase enzyme assay. An in vitro enzyme assay that detects ADP turnover that is directly proportional to AMPK activity. This uses naive AMPK that is activated during the assay with MK-8722. It counts as functional. Particulars: 30 µM.

Assay [4] has as its target Sialic acid-binding Ig-like lectin 9 (Homo sapiens) (UniProt Q9Y336). Put plainly: Hs-Siglec9 ALPHAscreen SOP 20170721. Particulars: 10 µM. For orientation: Bead proximity is the source of the signal in Alpha formats.
For assay [5], the system named is Trypanosoma cruzi. Put plainly: Trypanosoma cruzi phosphomannomutase and mannose-1-phosphate guanylyltransferase assay. It counts as functional. As to conditions: 10 µM.
In assay [6] the target is T2, Arginase-2, mitochondrial (Homo sapiens) (UniProt P78540).
T2 sequence (whole entry): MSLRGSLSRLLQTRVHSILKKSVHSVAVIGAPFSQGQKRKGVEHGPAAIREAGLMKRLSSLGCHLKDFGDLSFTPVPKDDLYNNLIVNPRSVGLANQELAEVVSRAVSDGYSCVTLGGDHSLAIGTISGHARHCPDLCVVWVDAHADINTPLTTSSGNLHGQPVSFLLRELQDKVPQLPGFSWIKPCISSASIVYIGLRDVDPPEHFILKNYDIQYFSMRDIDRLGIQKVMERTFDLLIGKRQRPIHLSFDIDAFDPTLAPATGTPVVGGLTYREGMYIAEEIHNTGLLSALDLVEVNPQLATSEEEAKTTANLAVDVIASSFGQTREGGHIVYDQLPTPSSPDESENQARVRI
Description: in vitro enzyme assay to detect the production of urea directly proportional to the activity of Arginase II. Also: in the data most compounds retested in dose-response had high values. It counts as functional. Particulars: 33.3 µM.

Assay [7] addresses T3, Proteasome subunit beta (Trypanosoma cruzi) (UniProt O96673).
T3 sequence (whole entry): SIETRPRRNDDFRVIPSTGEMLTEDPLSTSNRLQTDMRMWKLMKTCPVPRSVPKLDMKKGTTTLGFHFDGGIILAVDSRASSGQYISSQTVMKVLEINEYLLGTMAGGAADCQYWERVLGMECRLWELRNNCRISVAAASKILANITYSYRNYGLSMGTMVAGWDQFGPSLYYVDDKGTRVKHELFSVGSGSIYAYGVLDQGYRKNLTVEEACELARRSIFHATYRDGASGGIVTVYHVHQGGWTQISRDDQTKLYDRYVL
Description: Trypanosoma cruzi proteasome chymotrypsin-like activity (TcProtChymo) assay. Also: in the data most compounds retested in dose-response had high values. It counts as functional. Particulars: 9.37 µM.

The species named for assay [8] is Homo sapiens. Put plainly: To identify inhibition of the IFN signalling (Jak-Stat) pathway via expression of an eGFP reporter gene under the control of an IFN-stimulated response element (ISRE) containing MxA promoter. As to conditions: 30 µM. It counts as functional. (In general: In a reporter assay the amount or activity of a reporter protein is the signal.)
Assay [9] has as its target T4, Tyrosyl-tRNA synthetase, putative (Trypanosoma cruzi (strain CL Brener)) (UniProt Q4DSP6).
T4 sequence (whole entry): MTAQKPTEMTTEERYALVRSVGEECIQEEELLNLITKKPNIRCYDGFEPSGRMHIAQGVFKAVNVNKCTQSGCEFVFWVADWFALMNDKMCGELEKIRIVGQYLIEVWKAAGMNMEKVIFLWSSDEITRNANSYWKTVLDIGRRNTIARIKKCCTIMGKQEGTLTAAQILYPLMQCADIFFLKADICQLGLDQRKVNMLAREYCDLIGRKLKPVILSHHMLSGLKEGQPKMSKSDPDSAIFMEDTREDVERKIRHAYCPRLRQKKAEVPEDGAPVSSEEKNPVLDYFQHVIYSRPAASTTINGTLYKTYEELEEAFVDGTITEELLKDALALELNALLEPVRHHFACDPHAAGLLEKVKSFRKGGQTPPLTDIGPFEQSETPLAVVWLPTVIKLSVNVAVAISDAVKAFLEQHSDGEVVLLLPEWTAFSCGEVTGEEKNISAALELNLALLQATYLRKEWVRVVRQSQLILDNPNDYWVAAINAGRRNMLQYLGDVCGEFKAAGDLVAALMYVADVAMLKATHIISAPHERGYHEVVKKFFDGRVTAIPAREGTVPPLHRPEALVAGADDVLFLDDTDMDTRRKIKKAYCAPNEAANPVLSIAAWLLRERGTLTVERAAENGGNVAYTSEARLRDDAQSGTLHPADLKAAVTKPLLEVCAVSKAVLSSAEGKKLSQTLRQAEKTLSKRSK
Description: Trypanosoma cruzi tyrosyl tRNA synthetase (TcYRS) _High Tyrosine SOP. Also: in the data most compounds retested in dose-response had high values. As to conditions: 30 µM. The class given is functional.

The target of assay [10] is T4, Tyrosyl-tRNA synthetase, putative (Trypanosoma cruzi (strain CL Brener)). Put plainly: Trypanosoma cruzi tyrosyl tRNA synthetase (TcYRS) SOP. It counts as functional. Particulars: 30 µM.
Assay [11] has as its target Chromo domain-containing protein 1 (Saccharomyces cerevisiae (strain ATCC 204508 / S288c) (Baker's yeast)) (UniProt P32657). Put plainly: ScCHD-1 Enzyme Inhibition Assay. Also: in the data most compounds retested in dose-response had high values. It counts as functional. Particulars: 30 µM.

For some of these results: Measured potencies and affinities stand elsewhere.

Chromo domain-containing protein 1 (Saccharomyces cerevisiae (strain ATCC 204508 / S288c) (Baker's yeast)), sequence (P32657 whole entry, the tested form may be a part): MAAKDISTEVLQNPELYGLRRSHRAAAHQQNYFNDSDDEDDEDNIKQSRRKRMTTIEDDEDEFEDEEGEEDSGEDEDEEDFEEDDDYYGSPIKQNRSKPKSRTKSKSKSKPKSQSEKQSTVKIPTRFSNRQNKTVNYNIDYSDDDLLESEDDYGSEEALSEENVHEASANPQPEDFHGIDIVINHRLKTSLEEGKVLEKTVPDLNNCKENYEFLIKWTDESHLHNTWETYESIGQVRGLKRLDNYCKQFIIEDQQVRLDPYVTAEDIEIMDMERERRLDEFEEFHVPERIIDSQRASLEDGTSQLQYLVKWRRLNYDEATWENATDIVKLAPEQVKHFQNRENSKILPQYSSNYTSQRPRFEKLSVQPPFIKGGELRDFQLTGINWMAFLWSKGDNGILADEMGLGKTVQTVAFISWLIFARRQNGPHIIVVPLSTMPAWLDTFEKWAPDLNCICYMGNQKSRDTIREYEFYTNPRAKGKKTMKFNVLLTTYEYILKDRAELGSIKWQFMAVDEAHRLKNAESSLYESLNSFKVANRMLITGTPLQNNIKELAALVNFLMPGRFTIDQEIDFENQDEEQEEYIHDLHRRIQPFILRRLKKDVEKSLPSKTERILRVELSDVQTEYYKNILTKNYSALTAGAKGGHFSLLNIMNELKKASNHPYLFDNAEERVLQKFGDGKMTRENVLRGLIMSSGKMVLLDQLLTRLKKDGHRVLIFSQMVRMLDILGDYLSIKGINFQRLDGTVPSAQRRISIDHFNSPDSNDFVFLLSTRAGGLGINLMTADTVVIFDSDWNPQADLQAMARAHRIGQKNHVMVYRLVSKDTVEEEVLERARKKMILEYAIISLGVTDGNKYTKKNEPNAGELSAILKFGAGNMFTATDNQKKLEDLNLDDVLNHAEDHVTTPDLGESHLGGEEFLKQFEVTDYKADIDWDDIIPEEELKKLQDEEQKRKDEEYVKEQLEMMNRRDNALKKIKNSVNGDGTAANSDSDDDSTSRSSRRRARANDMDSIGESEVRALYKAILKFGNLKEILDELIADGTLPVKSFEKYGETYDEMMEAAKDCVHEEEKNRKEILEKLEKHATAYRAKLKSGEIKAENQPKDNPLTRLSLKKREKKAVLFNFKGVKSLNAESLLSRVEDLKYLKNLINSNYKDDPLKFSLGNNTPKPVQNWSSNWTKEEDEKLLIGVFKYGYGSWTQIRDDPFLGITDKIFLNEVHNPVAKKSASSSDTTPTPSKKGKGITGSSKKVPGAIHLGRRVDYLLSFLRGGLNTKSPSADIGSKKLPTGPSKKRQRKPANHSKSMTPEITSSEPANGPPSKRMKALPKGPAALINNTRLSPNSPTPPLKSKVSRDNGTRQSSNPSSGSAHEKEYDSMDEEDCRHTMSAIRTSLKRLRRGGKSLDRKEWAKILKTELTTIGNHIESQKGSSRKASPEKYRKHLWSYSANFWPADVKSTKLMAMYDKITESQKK
Protein translocase subunit SecA (Escherichia coli (strain K12)), sequence (P10408 whole entry): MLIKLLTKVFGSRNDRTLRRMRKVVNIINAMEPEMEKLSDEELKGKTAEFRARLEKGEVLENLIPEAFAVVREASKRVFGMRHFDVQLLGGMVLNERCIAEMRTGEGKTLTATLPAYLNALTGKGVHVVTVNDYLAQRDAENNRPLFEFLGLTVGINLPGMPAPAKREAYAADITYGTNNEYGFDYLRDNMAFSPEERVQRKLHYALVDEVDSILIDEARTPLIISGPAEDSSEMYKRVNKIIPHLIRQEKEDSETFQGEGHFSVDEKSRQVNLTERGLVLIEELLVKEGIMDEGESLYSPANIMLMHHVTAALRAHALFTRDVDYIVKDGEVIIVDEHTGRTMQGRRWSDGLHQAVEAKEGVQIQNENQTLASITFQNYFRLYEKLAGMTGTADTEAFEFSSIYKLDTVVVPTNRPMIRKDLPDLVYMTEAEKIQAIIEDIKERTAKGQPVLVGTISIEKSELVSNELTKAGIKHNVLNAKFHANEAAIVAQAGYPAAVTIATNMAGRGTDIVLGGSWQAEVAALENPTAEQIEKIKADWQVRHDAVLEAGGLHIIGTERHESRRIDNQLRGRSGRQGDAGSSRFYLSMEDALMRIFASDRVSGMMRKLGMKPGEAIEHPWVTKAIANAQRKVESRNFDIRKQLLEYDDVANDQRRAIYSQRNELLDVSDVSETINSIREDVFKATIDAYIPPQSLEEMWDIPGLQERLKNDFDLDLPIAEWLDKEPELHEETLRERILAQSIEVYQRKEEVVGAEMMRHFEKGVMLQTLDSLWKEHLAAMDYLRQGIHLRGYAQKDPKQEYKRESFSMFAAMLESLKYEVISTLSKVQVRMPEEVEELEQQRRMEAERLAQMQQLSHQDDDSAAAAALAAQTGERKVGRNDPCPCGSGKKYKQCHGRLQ
Sialic acid-binding Ig-like lectin 9 (Homo sapiens), sequence (Q9Y336 whole entry): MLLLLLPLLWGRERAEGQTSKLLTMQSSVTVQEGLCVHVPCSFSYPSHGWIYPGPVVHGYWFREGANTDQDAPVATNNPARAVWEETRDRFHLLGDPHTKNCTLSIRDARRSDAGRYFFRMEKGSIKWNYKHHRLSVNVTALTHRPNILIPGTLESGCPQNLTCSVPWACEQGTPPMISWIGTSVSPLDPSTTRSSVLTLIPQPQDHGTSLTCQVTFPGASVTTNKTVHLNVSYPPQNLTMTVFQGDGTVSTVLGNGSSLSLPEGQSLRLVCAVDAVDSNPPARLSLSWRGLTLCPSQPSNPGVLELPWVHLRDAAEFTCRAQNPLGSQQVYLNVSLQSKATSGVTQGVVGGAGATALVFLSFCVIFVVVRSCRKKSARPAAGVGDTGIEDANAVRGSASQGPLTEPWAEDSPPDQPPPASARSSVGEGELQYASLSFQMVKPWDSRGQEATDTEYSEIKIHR

On to `Cn1cc(CCC(=O)N2CCN(Cc3ccncc3)CC2)cn1`, for which the Percent Effect in assay [1] was -7.43%; in [2], 15.6%; in assay [3] it was 3.53%; in assay [4], -6.41%; in assay [5], -4.87%; in [6], -1.42%. The Percent Effect in assay [7] was 4.22%; in assay [8], 2.24%; in assay [9] it was 6.8%; in assay [10] it was 14.6%; in assay [11], -5.86%.
For the compound `c1cnc(N2CCCC(NCc3cccc4c3OCCO4)C2)nc1` (stereo unspecified), the Percent Effect in assay [1] is -0.886%; in assay [2] it was -5.41%; in assay [3], -2.02%; in assay [4] it was -1.18%; in assay [5] it was 3.87%; in [6], -4.81%. The Percent Effect in assay [7] was 7.21%; in assay [8], 10.1%; in assay [9], 4.43%; in assay [10], 3.7%; in [11], -2.9%.
`O=S(=O)(C1CC1)N1CC[C@]2(C[C@@H](Oc3ccccn3)CO2)C1`: the Percent Effect in assay [1] was -2.9%; in assay [2], 10.4%; in assay [3], 2.58%; in [4], 5.55%; in assay [5] it was -2.46%; in assay [6] it was 3.23%. In addition, the Percent Effect in assay [7] is 7.66%; in assay [8], 11.7%; in [9] it was 0%; in [10], 8.97%; in assay [11], -7.95%.
For the compound `Cc1cc(C)n(CCCNC(=O)C(C)NC(=O)c2ccccc2Cl)n1` (stereo unspecified), the Percent Effect is -2.06% in assay [1]; 5.26% in assay [2]; 4.16% in [3]; -4.01% in assay [4]; -2.63% in assay [5]; 0% in assay [6]. Further, the Percent Effect in assay [7] was 6.81%; in [8] it was -13.1%; in assay [9] it was 5.32%; in [10], 10.4%; in assay [11], -5.43%.
For the compound `COc1cc(OC)c(C2Nc3cc(Cl)ccc3C3=NCCN32)cc1OC` (stereo unspecified), the Percent Effect in [1] was -5.59%; in assay [2] it was -8%; in [3] it was -2.93%; in assay [4], 2.92%; in assay [5], 6.89%; in [6] it was -3.5%. Besides, the Percent Effect in assay [7] is 1.32%; in assay [8] it was -10.9%; in [9], 7.45%; in [10], 14.1%; in [11], -5.67%.
On to `Cc1ccc(C(=O)N(C)Cc2cscn2)c(=O)[nH]1`, for which the Percent Effect in assay [1] is -6.94%; in assay [2] it was 15.8%; in assay [3] it was -3.33%; in assay [4], 3.04%; in assay [5] it was 2.24%; in [6], 1.18%. The Percent Effect in [7] is 4.31%; in [8] it was 1.38%; in assay [9], 4.25%; in [10], 2.6%; in [11] it was -6.33%.
`CCc1cnc(CN(C(C)=O)C2CCN(CCc3cccs3)C2)o1` (stereo unspecified): the Percent Effect in assay [1] was -3.22%; in [2], 13.2%; in assay [3], 0.738%; in [4], -12.5%; in [5], -4.95%; in assay [6] it was 2.16%. Moreover, the Percent Effect in assay [7] was 21.6%; in [8] it was 4.61%; in assay [9], 7.39%; in assay [10], 6.17%; in assay [11], -8.12%.
Consider `Cc1cc(C(=O)N2Cc3ccccc3OC3(CCOCC3)C2)nc(N)n1`, for which the Percent Effect in [1] was -5.65%; in assay [2], 17.6%; in assay [3], 1.22%; in [4], -2.77%; in assay [5] it was 0%; in assay [6] it was -4.87%. The Percent Effect is 22.9% in [7]; 0.0795% in [8]; 2.15% in [9]; 14.3% in assay [10]; -24% in assay [11].
For the compound `c1sc(C2CCCC2)nc1CN1CCn2c(nnc2C2CC2)C1`, the Percent Effect in [1] is -6.12%; in assay [2], 5.41%; in [3] it was 0.718%; in [4] it was -3.09%; in [5] it was -2.14%; in assay [6] it was -0.554%. In addition, the Percent Effect is 10.4% in assay [7]; 37.1% in [8]; 10.9% in assay [9]; 15.8% in assay [10]; -4.21% in assay [11].
On to `c1ccc(-c2nnn3c2COC(CNCC2CCOCC2)C3)cc1` (stereo unspecified), for which the Percent Effect is -4.05% in assay [1]; 8% in [2]; 10.9% in assay [3]; 4.62% in [4]; -0.984% in assay [5]; -1.63% in assay [6]. The Percent Effect in assay [7] was 0.0881%; in assay [8], 12.3%; in assay [9] it was 7.45%; in [10], 19.2%; in assay [11], -2.25%.
As to `CC(C)CS(=O)(=O)N1C[C@H]2C[C@H](C(=O)NCc3ccccc3)[C@@H](C1)O2`, the Percent Effect in [1] is 1.12%; in [2], 9.33%; in assay [3], 4.22%; in [4] it was -2.68%; in [5] it was -10%; in assay [6] it was 0.88%. Besides, the Percent Effect was 13.3% in [7]; 2.72% in [8]; 3.17% in assay [9]; 2.56% in [10]; -5.74% in assay [11].

(Values after ChEMBL document CHEMBL3988442, “University of Dundee, Small-Polar-MMV Screening Library” (2021).)
